Results filed as inconclusive are left out. Calls of active or inactive are those of the source. How the source made its calls, unless noted: active means hit-call score of the fitted dose curve at least 0.9, where 1 is the maximum; inactive means score below 0.9.

Assay [1] concerns the target Retinoic acid receptor RXR-alpha (Homo sapiens) (UniProt P19793). Briefly: ATG_RXRa_TRANS: Attagene TRANS-FACTORIAL HepG2 Assay for human Retinoid X Receptor alpha (RXRa) (AID 2283012; active means hit-call score of the fitted dose curve at least 0.9, where 1 is the maximum). In outline:
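Measures exogenous chimeric NR-GAL4 activity in transfected HepG2 liver cells after 24 h of dosing. Induced reporter mRNA was detected by RT-PCR with capillary electrophoresis, and gain of signal was analysed against DMSO.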

Read-out in assay [2]: E-selectin (Homo sapiens) (UniProt P16581)
Briefly: BSK_3C_Eselectin: BioMAP Diversity Plus: 3C Assay for Eselectin Biomarker Activity (AID 2283015).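 Further: cell surface E-selectin protein quantified by ELISA 24 h after dosing.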 The conditions noted are these: primary human endothelial cells (HUVEC); actives raise or lower the signal. Put shortly:
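HUVEC, 3C stimulation; compound exposure 24 h; E-selectin by ELISA; gain- or loss-of-signal fitted bidirectionally vs DMSO baseline.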

Read-out in assay [3]: Interleukin-1 alpha (IL1a), IL1A (gene 3552)
In words: BSK_BE3C_IL1a: BioMAP Diversity Plus: BE3C Assay for Interleukin-1 alpha (IL1a) Biomarker Activity (AID 2283016). To be noted: primary human bronchial epithelial cells; actives raise or lower the signal. In outline:
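Signal from IL-1a ELISA, taken 24 h after chemical dosing of human bronchial epithelial cells, is compared with DMSO as baseline using bidirectional curve fitting.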

Read-out in assay [4]: Monocyte Chemoattractant Protein-1 (MCP1), CCL2 (gene 6347)
Briefly: BSK_3C_MCP1: BioMAP Diversity Plus: 3C Assay for Monocyte Chemoattractant Protein-1 (MCP1) Biomarker Activity (AID 2283017). The conditions noted are these: primary human endothelial cells (HUVEC); actives raise or lower the signal. In outline:
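HUVEC, 3C system; 24 h chemical exposure; MCP-1 by ELISA; bidirectional curve fit vs DMSO baseline.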

Read-out in assay [5]: Monocyte Chemoattractant Protein-1 (MCP1), CCL2 (gene 6347)
In words: BSK_4H_MCP1: BioMAP Diversity Plus: 4H Assay for Monocyte Chemoattractant Protein-1 (MCP1) Biomarker Activity (AID 2283018). To be noted: primary human endothelial cells (HUVEC); actives raise or lower the signal. In outline: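 Endothelial cells from umbilical vein were treated with test chemical, then after 24 h MCP-1 levels were quantified by ELISA; endpoint values came from bidirectional fitting with DMSO as baseline of activity.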

Read-out in assay [6]: Human Leukocyte Antigen - DR isotype (HLADR), HLA-DRA (gene 3122)
Briefly: BSK_3C_HLADR: BioMAP Diversity Plus: 3C Assay for Human Leukocyte Antigen - DR isotype (HLADR) Biomarker Activity (AID 2283019).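 On outcome: ELISA of cell-surface HLA-DR on HUVEC 24 h after dosing.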 To be noted: primary human endothelial cells (HUVEC); actives raise or lower the signal. In outline: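 HUVEC, 3C stimulation, 24 h post-dose; HLA-DR by ELISA; bidirectional curve fit vs DMSO baseline; gain or loss of signal scored.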

Read-out in assay [7]: Interleukin-8 (IL8), CXCL8 (gene 3576)
Briefly: BSK_3C_IL8: BioMAP Diversity Plus: 3C Assay for Interleukin-8 (IL8) Biomarker Activity (AID 2283020). The conditions noted are these: primary human endothelial cells (HUVEC); actives raise or lower the signal. Put shortly:
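Endothelial primary cells of human umbilical vein origin are dosed with chemical; after 24 h the IL-8 biomarker is measured by ELISA, and concentration–response is fitted in both directions versus DMSO.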

Read-out in assay [8]: Monokine induced gamma interferon (MIG), CXCL9 (gene 4283)
In words: BSK_3C_MIG: BioMAP Diversity Plus: 3C Assay for Monokine induced gamma interferon (MIG) Biomarker Activity (AID 2283021). To be noted: primary human endothelial cells (HUVEC); actives raise or lower the signal. Put shortly:
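Endothelial primary cells (human umbilical vein) are dosed with test chemical in the 3C system. MIG levels are measured by ELISA at 24 h and fitted in both directions relative to DMSO.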

The target of assay [9] is human Vitamin D Receptor (VDR), VDR (gene 7421) (UniProt P11473). Briefly: ATG_VDR_TRANS: Attagene TRANS-FACTORIAL HepG2 Assay for human Vitamin D Receptor (VDR) (AID 2283022; active means hit-call score of the fitted dose curve at least 0.9, where 1 is the maximum). In outline:
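RT-PCR/capillary electrophoresis read-out of reporter mRNA induction in transiently transfected HepG2; 24 h dosing; chimeric NR-Gal4 (TRANS format); gain-of-signal fit against DMSO baseline.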

The nature of assay [10]: BSK_3C_SRB: Viability Assessment in the BioMAP Diversity Plus: 3C Assay (AID 2283023).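 Further: fitted both ways against DMSO so a hit may be signal rise or drop.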 The conditions noted are these: primary human endothelial cells (HUVEC). In outline: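 HUVEC, 24 h post-dose; 10% TCA fix, 0.1% SRB stain, A560 nm. Bidirectional curve fit vs DMSO negative control.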
Read-out in assay [11]: Matrix Metallopeptidase 1 (MMP1), MMP1 (gene 4312)
In words: BSK_BE3C_MMP1: BioMAP Diversity Plus: BE3C Assay for Matrix Metallopeptidase 1 (MMP1) Biomarker Activity (AID 2283024). The conditions noted are these: primary human bronchial epithelial cells; actives raise or lower the signal. In outline:
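MMP1 signal, measured by ELISA after a 24 h chemical exposure of human primary bronchial epithelial cells, is analysed with bidirectional fitting using DMSO as negative control.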

Assay [12] can be described thus: BSK_3C_Vis: BioMAP Diversity Plus: 3C Assay for Morphology Visualization (AID 2283025).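 Further: fitted both ways so gain or loss versus DMSO counts.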 To be noted: primary human endothelial cells (HUVEC). Put shortly:
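Morphology read by light microscopy serves as a background control for the multiplexed 3C assay in human umbilical vein endothelial cells, taken 24 h after dosing, with DMSO as the negative control and bidirectional curve fitting.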

Read-out in assay [13]: Pselectin, SELP (gene 6403)
Briefly: BSK_4H_Pselectin: BioMAP Diversity Plus: 4H Assay for Pselectin Biomarker Activity (AID 2283026). To be noted: primary human endothelial cells (HUVEC); actives raise or lower the signal. In outline:
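Endothelial primary cells (human umbilical vein) are dosed, incubated 24 h, and assayed for surface P-selectin by ELISA; responses in either direction are fitted relative to the DMSO negative control.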

Assay [14] can be described thus: BSK_4H_SRB: Viability Assessment in the BioMAP Diversity Plus: 4H Assay (AID 2283027).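 Further: cells exposed to compound for 24 h before staining.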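 On AC50: curves fitted both ways versus DMSO so AC50 may be loss or gain.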 To be noted: primary human endothelial cells (HUVEC). In outline: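 Cytotoxicity read-out in primary human endothelial cells: after 24 h compound exposure, cells were TCA-fixed (10%), stained with 0.1% SRB and absorbance taken at 560 nm. Values fitted in both directions relative to DMSO.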

Assay [15] can be described thus: BSK_BE3C_SRB: Viability Assessment in the BioMAP Diversity Plus: BE3C Assay (AID 2283028). The conditions noted are these: primary human bronchial epithelial cells. Put shortly:
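Primary human bronchial epithelium; chemical dosing, 24 h; 10% TCA fix, 0.1% SRB stain, A560; bidirectional fit vs DMSO baseline.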

Read-out in assay [16]: Thrombomodulin, THBD (gene 7056)
Briefly: BSK_3C_Thrombomodulin: BioMAP Diversity Plus: 3C Assay for Thrombomodulin Biomarker Activity (AID 2283029). The conditions noted are these: primary human endothelial cells (HUVEC); actives raise or lower the signal. In outline:
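Endothelial cells from umbilical vein are dosed with test chemical and incubated 24 h. Thrombomodulin is then quantified by ELISA, with DMSO serving as negative control and activity baseline.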

Read-out in assay [17]: Urokinase-type plasminogen activator receptor (uPAR), PLAUR (gene 5329)
In words: BSK_4H_uPAR: BioMAP Diversity Plus: 4H Assay for Urokinase-type plasminogen activator receptor (uPAR) Biomarker Activity (AID 2283030). To be noted: primary human endothelial cells (HUVEC); actives raise or lower the signal. Put shortly: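 HUVEC, 24 h post-dose; uPAR by ELISA; bidirectional fit vs DMSO baseline.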

Read-out in assay [18]: Vascular endothelial growth factor receptor 2 (Homo sapiens) (UniProt P35968)
Briefly: BSK_4H_VEGFRII: BioMAP Diversity Plus: 4H Assay for Vascular endothelial growth factor receptor 2 (VEGFR2) Biomarker Activity (AID 2283031). The conditions noted are these: primary human endothelial cells (HUVEC); actives raise or lower the signal. Put shortly: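 HUVEC (human primary), 4H system; 24 h post-dose; VEGFRII by ELISA; bidirectional curve fit vs DMSO baseline; gain or loss of signal scored.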

Assay [19] concerns the target human Retinoid X Receptor beta (RXRb), RXRB (gene 6257) (UniProt P28702). Briefly: ATG_RXRb_TRANS: Attagene TRANS-FACTORIAL HepG2 Assay for human Retinoid X Receptor beta (RXRb) (AID 2283013; active means hit-call score of the fitted dose curve at least 0.9, where 1 is the maximum). In outline:
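Chimeric receptor-Gal4 activity was assessed in transiently transfected human HepG2 cells after 24 h exposure. Transcripts from GAL4-UAS reporters were quantified by fluorescent RT-PCR and capillary electrophoresis, with DMSO as negative control and baseline.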

Assay [20] concerns the target human Thyroid Receptor alpha (THRa1), THRA (gene 7067) (UniProt P10827). Briefly: ATG_THRa1_TRANS: Attagene TRANS-FACTORIAL HepG2 Assay for human Thyroid Receptor alpha (THRa1) (AID 2283014; active means hit-call score of the fitted dose curve at least 0.9, where 1 is the maximum). In outline:
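Transient HepG2 transfection, NR-Gal4 chimera driving GAL4-UAS reporters; 24 h compound exposure; total RNA, oligo(dT) RT, PCR, fluorescent primer extension, capillary electrophoresis. Upward direction vs DMSO control.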

Chain of human Retinoid X Receptor beta (RXRb), RXRB (gene 6257) (P28702 whole entry, looked up, the tested form may be a part): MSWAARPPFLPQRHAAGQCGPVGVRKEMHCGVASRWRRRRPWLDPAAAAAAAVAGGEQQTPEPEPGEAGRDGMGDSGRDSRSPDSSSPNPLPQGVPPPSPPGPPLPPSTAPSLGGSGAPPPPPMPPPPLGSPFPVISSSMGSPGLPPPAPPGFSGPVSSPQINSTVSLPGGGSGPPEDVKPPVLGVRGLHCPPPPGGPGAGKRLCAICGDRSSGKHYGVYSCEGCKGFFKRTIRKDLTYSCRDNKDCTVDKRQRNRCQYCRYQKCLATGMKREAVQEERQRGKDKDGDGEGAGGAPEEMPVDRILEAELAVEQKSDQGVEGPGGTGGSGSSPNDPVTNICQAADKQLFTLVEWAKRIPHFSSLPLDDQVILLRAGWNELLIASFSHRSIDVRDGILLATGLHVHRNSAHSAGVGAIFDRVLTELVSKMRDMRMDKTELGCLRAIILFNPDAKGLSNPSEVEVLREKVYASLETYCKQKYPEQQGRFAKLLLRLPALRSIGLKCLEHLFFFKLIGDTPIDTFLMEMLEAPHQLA
Chain of E-selectin (Homo sapiens) (P16581 whole entry, looked up): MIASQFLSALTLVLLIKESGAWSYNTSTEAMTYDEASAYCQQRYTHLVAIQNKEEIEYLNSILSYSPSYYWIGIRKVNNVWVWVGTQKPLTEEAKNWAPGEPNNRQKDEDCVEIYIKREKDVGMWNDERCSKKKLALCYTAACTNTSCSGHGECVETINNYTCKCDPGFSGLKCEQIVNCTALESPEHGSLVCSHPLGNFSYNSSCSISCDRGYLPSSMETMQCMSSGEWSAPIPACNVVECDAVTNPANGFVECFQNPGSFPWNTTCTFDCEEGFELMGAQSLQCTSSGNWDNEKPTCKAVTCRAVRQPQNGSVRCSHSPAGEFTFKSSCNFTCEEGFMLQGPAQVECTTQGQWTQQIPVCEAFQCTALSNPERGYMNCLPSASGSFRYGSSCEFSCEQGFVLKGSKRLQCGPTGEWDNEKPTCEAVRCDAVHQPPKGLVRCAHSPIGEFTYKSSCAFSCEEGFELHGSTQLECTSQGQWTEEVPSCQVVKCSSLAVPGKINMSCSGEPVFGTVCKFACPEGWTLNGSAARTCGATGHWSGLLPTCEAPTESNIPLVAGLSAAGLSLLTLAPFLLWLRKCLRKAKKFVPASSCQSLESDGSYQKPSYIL
Chain of human Thyroid Receptor alpha (THRa1), THRA (gene 7067) (P10827 whole entry, looked up, the tested form may be a part): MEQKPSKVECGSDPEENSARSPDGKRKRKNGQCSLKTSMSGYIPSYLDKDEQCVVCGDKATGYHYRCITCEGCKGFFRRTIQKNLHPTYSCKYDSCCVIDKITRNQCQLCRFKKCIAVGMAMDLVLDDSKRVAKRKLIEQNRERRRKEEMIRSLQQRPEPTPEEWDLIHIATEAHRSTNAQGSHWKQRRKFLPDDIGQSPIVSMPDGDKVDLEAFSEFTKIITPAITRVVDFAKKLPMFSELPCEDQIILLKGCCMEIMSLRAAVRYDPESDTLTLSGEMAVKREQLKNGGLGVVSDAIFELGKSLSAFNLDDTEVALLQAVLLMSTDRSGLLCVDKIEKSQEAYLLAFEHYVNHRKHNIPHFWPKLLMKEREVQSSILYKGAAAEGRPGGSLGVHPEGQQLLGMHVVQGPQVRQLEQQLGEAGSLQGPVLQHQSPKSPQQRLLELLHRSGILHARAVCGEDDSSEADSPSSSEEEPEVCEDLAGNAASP
Chain of human Vitamin D Receptor (VDR), VDR (gene 7421) (P11473 whole entry, looked up, the tested form may be a part): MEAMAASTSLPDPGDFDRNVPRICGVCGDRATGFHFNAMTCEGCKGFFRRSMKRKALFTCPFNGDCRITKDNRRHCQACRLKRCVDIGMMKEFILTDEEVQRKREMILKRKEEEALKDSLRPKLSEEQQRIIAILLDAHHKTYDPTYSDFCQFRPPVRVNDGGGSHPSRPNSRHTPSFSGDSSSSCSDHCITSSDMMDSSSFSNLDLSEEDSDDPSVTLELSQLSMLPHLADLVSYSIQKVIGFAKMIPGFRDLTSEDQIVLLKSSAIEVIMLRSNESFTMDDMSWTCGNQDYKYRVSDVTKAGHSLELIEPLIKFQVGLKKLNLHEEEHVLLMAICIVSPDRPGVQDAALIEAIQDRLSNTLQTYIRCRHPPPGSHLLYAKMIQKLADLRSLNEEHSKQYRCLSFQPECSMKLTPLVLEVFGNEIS
Chain of Retinoic acid receptor RXR-alpha (Homo sapiens) (P19793 whole entry, looked up, the tested form may be a part): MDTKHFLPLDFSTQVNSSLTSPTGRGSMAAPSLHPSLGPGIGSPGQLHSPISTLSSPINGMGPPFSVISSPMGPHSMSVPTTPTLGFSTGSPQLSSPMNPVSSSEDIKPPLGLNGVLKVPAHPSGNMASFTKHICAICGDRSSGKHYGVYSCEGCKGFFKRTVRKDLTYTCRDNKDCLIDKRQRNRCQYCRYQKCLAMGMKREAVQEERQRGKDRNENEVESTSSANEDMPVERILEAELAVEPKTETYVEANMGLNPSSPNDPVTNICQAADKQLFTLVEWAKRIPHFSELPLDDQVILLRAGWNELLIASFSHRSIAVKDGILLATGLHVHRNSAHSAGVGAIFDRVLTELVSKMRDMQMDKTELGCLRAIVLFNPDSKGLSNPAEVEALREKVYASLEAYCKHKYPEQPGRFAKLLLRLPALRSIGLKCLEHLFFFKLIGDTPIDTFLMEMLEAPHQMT

`CCc1cc(C2=C(C(=O)O)N(c3ccccc3C(F)(F)F)S(=O)(=O)c3ccccc32)cc2c1OCO2`: the outcome in assay [1], in assay [2], in [3], in assay [4], in assay [5] and in assay [7] was inactive. Further, the outcome in assay [8], in [9], in assay [10], in assay [12], in [13] and in [14] was inactive. The result in [15], in assay [17] and in [18] was inactive. For the same compound, the AC50 in assay [6] was 24.8 µM (active); in assay [11], 10.8 µM (active); in assay [16] it was 10.2 µM (active).
Turning to `Cc1cc(SC2=C(O)C[C@@](CCc3ccc(N)cc3)(C(C)C)OC2=O)c(C(C)(C)C)cc1CO`, the compound was called inactive in assay [1], in [19], in assay [2], in [3], in assay [4] and in [5]. For the same compound, the result in assay [7], in assay [8], in assay [9], in assay [10], in [11] and in assay [12] was inactive. Besides, the outcome in assay [13], in assay [14], in [15], in assay [16], in [17] and in assay [18] was inactive.
As to `O=C1c2c(O)cccc2Cc2cccc(O)c21`, the call in assay [19], in [20], in [2], in [3], in assay [4] and in assay [5] was inactive. Moreover, the result in assay [6], in assay [7], in assay [8], in assay [13], in assay [15] and in assay [16] was inactive. In addition, the result in [17] and in [18] was inactive. In addition, the AC50 in [10] is 20 µM (active); in assay [11], 4.63 µM (active); in assay [12], 39 µM (active); in [14], 20 µM (active).
As for `CCCCCCCCCCCCCCCCO`, the compound was called inactive in assay [20], in assay [2], in assay [3], in assay [4], in assay [5] and in [7]. Moreover, the result in assay [8], in [10], in assay [11], in assay [12], in [13] and in assay [14] was inactive. Besides, the outcome in [15], in assay [16], in assay [17] and in assay [18] was inactive.
`CC(COCC(C)OC(=O)c1ccccc1)OC(=O)c1ccccc1` (configuration not stated): the call in [20], in assay [2], in assay [3], in [4], in [5] and in assay [6] was inactive. For the same compound, the result in assay [7], in assay [8], in assay [9], in assay [10], in assay [11] and in assay [12] was inactive. The result in assay [13], in [14], in [15], in assay [16], in [17] and in [18] was inactive.
As to `CC1=C(C)S(=O)(=O)CCS1(=O)=O`, the compound was called inactive in assay [20], in [2], in assay [3], in assay [4], in assay [5] and in assay [6]. The outcome in [7], in assay [8], in assay [10], in [11], in [13] and in assay [14] was inactive. In addition, the outcome in [15], in assay [16], in assay [17] and in assay [18] was inactive. Besides, in assay [12], the AC50 was 39 µM (active).
On to `C#CC(O)C(CC)CCCC` (configuration not stated), for which the compound was called inactive in [19], in assay [2], in assay [3], in assay [4], in [5] and in assay [6]. Besides, the outcome in assay [7], in assay [8], in [10], in assay [11], in [12] and in assay [13] was inactive. In addition, the outcome in assay [14], in assay [15], in assay [16], in assay [17] and in assay [18] was inactive.
Regarding `CO[C@@H]1COCC[C@@H]1N[C@@H]1CC[C@@](C(=O)N2CCc3ncc(C(F)(F)F)cc3C2)(C(C)C)C1`, the outcome in assay [2], in assay [3], in assay [4], in assay [5], in [7] and in [8] was inactive. Further, the outcome in assay [10], in assay [11], in assay [12], in assay [13], in assay [14] and in assay [15] was inactive. The outcome in assay [16], in assay [17] and in assay [18] was inactive.

What is called AC50 is the concentration at which the activity in the assay is half-maximal.

(Values after PubChem BioAssay (EPA / NIEHS).)
